The values below come from PubChem BioAssay (NCI).

SMILES strings stand for the structures. Compounds without any hit were thinned out: in the full panel of roughly 79,000, 15% have a hit. Values without a mark were called inactive. Active and inactive are the calls of the source. No stated cut-off is given here; in the data, active means growth inhibition above about 70%; inactive means the rest.

This test in a line: NCI Yeast Anticancer Drug Screen. Data for the mlh1 rad18 strain (AID 175). The conditions noted are these: S. cerevisiae mlh1 rad18 strain growth inhibition; at 50.0 µM; active compounds read high. Here is the method:
Growth inhibition of yeast strains with defined genetic alterations is measured as a screen for potential anti-cancer activity. Selected strains with alterations in DNA damage repair or cell cycle control were exposed to compounds and growth inhibition was measured relative to vehicle treated controls. The strain used in this assay is mlh1 rad18
With `CCC(C)OC(=O)Nc1cccc(OC(=O)NC)c1` (stereo not given), the growth inhibition is -0.3%.

Take `CC(=O)Nc1ccc2c(c1)C(=O)c1cc(NC(C)=O)ccc1-2`: the growth inhibition is -7.5%.

With `Cc1cc(C)n(/C(N)=N/[N+](=O)[O-])n1`, the growth inhibition was 15.2%. The value for `Cc1cc(S(=O)(=O)F)ccc1NC(=O)NCc1ccc([N+](=O)[O-])cc1` was 10.1%; that for `Cc1ccc(NC(=O)N(C)N=O)cc1` was -4.45%. With `CCCCCC[n+]1noc(N)c1-c1ccc(-c2c(N)on[n+]2CCCCCC)cc1` the figure was 18.5%. With `C(=NCCN=CC1CCCC[N-]1)C1CCCC[N-]1.[Cu+2].[O-][Cl+3]([O-])([O-])O` (stereo not given) the figure was 82.7% (active).

Regarding `S=C(N=Nc1ccccc1)NNc1ccccc1.[Zn+2]`, the growth inhibition is 12.3%. With `CC(C)N([PH2+]N(C(C)C)C(C)C)C(C)C.[C-]#[O+].[C-]#[O+].[C-]#[O+].[C-]#[O+].[C-]#[O+].[Mo]` the figure was -1.35%; with `COc1cc(C2c3cc4c(cc3[C@@H](OC)[C@H]3COC(=O)C23)OCO4)cc(OC)c1O` (stereo not given in full), 88.7% (active); with `Cc1ccc(P(=O)(O)O)cc1`, -14.8%. With `CC(=N\[O-])/C(C)=N/[O-].CC(=N\[O-])/C(C)=N/[O-].[Cu+2]` the figure was 29.2%; with `Nc1nc(-c2cccc(S(=O)(=O)F)c2)cs1`, 34.6%. With `COC(=O)C(Cl)Cl` the figure was 14.1%; with `O=C(c1ccccc1)N1CC(Cl)CN(C(=O)c2ccccc2)CC(Cl)C1` (stereo not given), 25.6%.

Turning to `O=C1OC(Br)c2ccccc21` (stereo not given), the growth inhibition is -7.65%.

Consider `CC(=O)OC(C)(C)/C=C/C(=O)[C@](C)(O)[C@H]1[C@H](O)C[C@@]2(C)[C@@H]3CC=C4[C@@H](C[C@H](O)C(=O)C4(C)C)[C@]3(CO)C(=O)C[C@]12C`, for which the growth inhibition is 18.9%. The value for `CCC[CH2][Sn]([Cl])([Cl])[CH2]CCC.c1ccncc1` was 98% (active). Regarding `FC1(F)[Se]C2C3CCC(C3)C2C1(F)F` (stereo not given), the growth inhibition is -40.7%.

Turning to `O=C1CCCN1CC#CCN1CCCC1`, the growth inhibition was 6.2%. The value for `COc1cc(C=Nc2ccc(C(=O)O)c(O)c2)ccc1N(CCCl)CCCl` was 48.8%; that for `N#Cc1ccc(/C=C/C(=O)O)cc1` was -4.3%; that for `CCCOC(C(=O)OC1CCC2CCC1N2C)(c1ccccc1)c1ccccc1` (stereo not given) was 32.9%. For `CCCCCCC(Cn1ccnc1)c1ccc(Br)cc1` (stereo not given), the growth inhibition is 91.7% (active).

As for `C=C(C)[C@]12CC(C)C34OC(/C=C\C=C\CCCCCCCCC)(O[C@@H]1[C@@H]3[C@@H]1O[C@]1(CO)[C@@H](O)[C@]1(O)C(=O)C(C)=C[C@@H]41)O2` (stereo not given in full), the growth inhibition was 64.2%. With `CC(C)OP(=O)(OC(C)C)C(=O)Nc1ccc(Cl)cc1` the figure was -8%; with `CC(C)COC(=O)Cc1ccccc1`, 25.4%.

On to `CC(=O)O[C@H]1C(=O)[C@@]2(C)[C@H]([C@H](OC(=O)c3ccccc3)[C@@]3(O)C[C@H](O)C(C)=C1C3(C)C)[C@]1(OC(C)=O)CO[C@@H]1C[C@@H]2O`, for which the growth inhibition is -0.15%. The value for `[C-]#[O+].[C-]#[O+].[C-]#[O+].[Cr].c1ccc(P(CC[PH+](CC[PH+](CC[PH+](c2ccccc2)c2ccccc2)c2ccccc2)c2ccccc2)c2ccccc2)cc1` (stereo not given) was 37.8%. `CCCCC[As](=O)(O)O`: the growth inhibition is 7.95%. With `O=[N+]([O-])c1ccc(SN2C3CCCCC32)c([N+](=O)[O-])c1` (stereo not given) the figure was 22.7%; with `CCOc1ccc(/C=C/c2cc(OC)c(OC)c(OC)c2)cc1`, -34.2%; with `CN1CN(c2ccccc2)C2(CCN(Cc3csc4ccccc34)CC2)C1=O`, -20.1%. The value for `Clc1cccc2nncc(N3CC3)c12` was 9.25%.

Turning to `COc1cc(C2c3[nH]c4ccccc4c3C[C@H]3COC(=O)N23)cc(OC)c1OC` (stereo not given in full), the growth inhibition is -10.2%. In the case of `O=[N+]([O-])c1ccc(P2(=O)Nc3ccccc3N2)cc1`, the growth inhibition is -11.6%. With `O=[N+]([O-])c1ccc(CI)cc1` the figure was 23.3%. As to `COc1ccc([Se]c2ccc(OC)cc2OC)c(OC)c1`, the growth inhibition was -13.2%. The value for `COc1cc(/C=C(\C)[N+](=O)[O-])cc(OC)c1` was 86.3% (active); that for `CCCCC(=O)c1cc(OC)cc(OC)c1` was -10.7%.
